The record followed here is PubChem BioAssay (NCATS).

Results filed as inconclusive are left out. Calls of active or inactive are those of the source. Unless noted, calls follow the shape of the dose curve; as a rule, active = well fitted curve in the direction sought with a large enough effect; inconclusive = small, poorly fitted or top-dose-only effect, or another doubt; inactive = no such curve, though single readings can be large; an effect the other way counts as inactive or inconclusive.

Assay [1] is described as follows: qHTS Assay for Lipid Storage Modulators (AID 1519; calls by dose curve; as to activity change, negative = inhibition: % is scaled to controls: 0 for no effect and ±100 for the full control effect). As to conditions: Drosophila S3 cells, BODIPY lipid droplet/cell ratio, laser cytometry, cells loaded with oleic acid; for activity change, negative = inhibition: at 57.5 µM (top of the series). The method, boiled down:
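Cells seeded at 5,000 per well were treated with compounds over a concentration series and loaded with oleic acid (400 uM, as added). Lipid droplet fluorescence (488 nm excitation, 500-530 nm channel) was read by laser-scanning cytometry and normalized to 20 uM Triacsin C.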

Assay [2] addresses ATP-dependent 6-phosphofructokinase (Trypanosoma brucei brucei) (UniProt O15648). The experiment in a line: qHTS Assay to Find Inhibitors of T. brucei phosphofructokinase: hit validation (AID 492961).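 Also: luminescence reports ADP formed as PFK phosphorylates fructose-6-phosphate with ATP; % is scaled to controls: 0 for no effect and ±100 for the full control effect.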 The following applies: T. brucei PFK, ADP-Glo luminescence; series mostly up to 24.3 µM. The gist of the method: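 Reaction: 0.1 M triethanolamine pH 8.0, 5 mM MgCl2, F6P 0.5 mM, ATP 0.1 mM, PFK 1.25 nM, 45 min RT. Read-out: ADP-Glo luminescence. Analysis: concentration-response fits, classed by r2 and efficacy.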
(In qHTS, concentration-response curves come from the screen itself.)

Assay [3] has as its target Luciferin 4-monooxygenase (Photinus pyralis) (UniProt P08659). The experiment in a line: Biochemical firefly luciferase enzyme assay for NPC (AID 624030).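 Also: purified P. pyralis luciferase at 10 nM with luciferin and ATP substrate; 0% = DMSO and -100% = full luciferase inhibition by PTC124 control; nearly all actives have a fitted effect of over 70% in size.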 As to conditions: purified P. pyralis luciferase, luminescence, 5 min; series mostly up to 24.9 µM. The gist of the method:
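Counter-screen for direct inhibition of the luciferase enzyme by approved-drug library compounds, run at 10 nM enzyme in 50 mM Tris acetate (final). Luminescence was read within 5 min of enzyme-buffer addition and normalized to PTC124 versus DMSO (0%).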

The nature of assay [4]: qHTS profiling for inhibitors of Plasmodium falciparum proliferation (AID 504749).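 Also: 0% = DMSO vehicle and full inhibition = artemisinin control; nearly all actives have a fitted effect of over 60% in size.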 As to conditions: P. falciparum in erythrocytes, SYBR Green DNA, 72 h, at 28.7 µM (top of the series). The method, boiled down:
(§1)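 P. falciparum-infected erythrocytes (0.3% parasitemia, 2.5% hematocrit final) were exposed to compounds for 72 h at 37 C in 5% CO2, then lysed with SYBR Green buffer overnight at room temperature; parasite DNA fluorescence was normalized to artemisinin and DMSO controls.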

The next assay concerns 3D7. The assay is described as above. As to conditions: P. falciparum in erythrocytes, SYBR Green DNA, 72 h; series mostly up to 12.8 µM. The gist of the method:
as §1

Another assay has as its system C2A. Described as above. The following applies: P. falciparum in erythrocytes, SYBR Green DNA, 72 h; series mostly up to 12.8 µM. The method, boiled down:
as §1

The test system of the next assay is CP201. The assay is described as above. The following applies: P. falciparum in erythrocytes, SYBR Green DNA, 72 h; series mostly up to 12.8 µM. The method, boiled down: as §1
A further assay has as its system CP211. The assay is described as above. As to conditions: P. falciparum in erythrocytes, SYBR Green DNA, 72 h; series mostly up to 12.8 µM. The method, boiled down:
as §1

In the next assay the test system is CP237. The assay is described as above. The following applies: P. falciparum in erythrocytes, SYBR Green DNA, 72 h; series mostly up to 12.8 µM. The method, boiled down:
as §1

Another assay has as its system CP252. Described as above. As to conditions: P. falciparum in erythrocytes, SYBR Green DNA, 72 h; series mostly up to 12.8 µM. The method, boiled down: as §1
The subject of the next assay is CP262. The assay is described as above. As to conditions: P. falciparum in erythrocytes, SYBR Green DNA, 72 h; series mostly up to 12.8 µM. The method, boiled down:
as §1

The subject of the next assay is CP268. The description is as above. As to conditions: P. falciparum in erythrocytes, SYBR Green DNA, 72 h; series mostly up to 12.8 µM. The gist of the method: as §1
A further assay deals with CP305. The description is as above. As to conditions: P. falciparum in erythrocytes, SYBR Green DNA, 72 h; series mostly up to 12.8 µM. The gist of the method:
as §1

Another assay has as its system CP315. The description is as above. The following applies: P. falciparum in erythrocytes, SYBR Green DNA, 72 h; series mostly up to 12.8 µM. The method, boiled down: as §1
Another assay deals with CP329. Described as above. The following applies: P. falciparum in erythrocytes, SYBR Green DNA, 72 h; series mostly up to 12.8 µM. The method, boiled down:
as §1

The test system of another assay is HB3. The description is as above. As to conditions: P. falciparum in erythrocytes, SYBR Green DNA, 72 h; series mostly up to 12.8 µM. The method, boiled down:
as §1

Another assay deals with JCK. The description is as above. The following applies: P. falciparum in erythrocytes, SYBR Green DNA, 72 h; series mostly up to 12.8 µM. The method, boiled down:
as §1

For the next assay, the system named is PAD. Described as above. The following applies: P. falciparum in erythrocytes, SYBR Green DNA, 72 h; series mostly up to 12.8 µM. The gist of the method:
as §1

The next assay has as its system PC49. The assay is described as above. The following applies: P. falciparum in erythrocytes, SYBR Green DNA, 72 h; series mostly up to 12.8 µM. The method, boiled down: as §1
Assay [5] has as its target Ubiquitin carboxyl-terminal hydrolase 1 (Homo sapiens) (UniProt O94782). The experiment in a line: Inhibitors of USP1/UAF1: Pilot qHTS (AID 504865).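 Also: rhodamine fluorescence freed from ubiquitin-rhodamine substrate followed over time; top concentration of the series differs between compounds; % is scaled to controls: 0 for no effect and ±100 for the full control effect; nearly all actives have a fitted effect of over 35% in size.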 As to conditions: purified USP1/UAF1, Ub-rhodamine cleavage fluorescence; series mostly up to 114 µM. The gist of the method:
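Kinetic fluorescence assay: 1nM USP1/UAF1, 15 min compound preincubation, then 150nM Ub-Rho; 480/540 nm.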

The mark [6] stands for this setting: measured here: cell count channel max response.
[7] abbreviates: measured here: lipid channel max response.

Sequence of Luciferin 4-monooxygenase (Photinus pyralis) (P08659 whole entry, looked up): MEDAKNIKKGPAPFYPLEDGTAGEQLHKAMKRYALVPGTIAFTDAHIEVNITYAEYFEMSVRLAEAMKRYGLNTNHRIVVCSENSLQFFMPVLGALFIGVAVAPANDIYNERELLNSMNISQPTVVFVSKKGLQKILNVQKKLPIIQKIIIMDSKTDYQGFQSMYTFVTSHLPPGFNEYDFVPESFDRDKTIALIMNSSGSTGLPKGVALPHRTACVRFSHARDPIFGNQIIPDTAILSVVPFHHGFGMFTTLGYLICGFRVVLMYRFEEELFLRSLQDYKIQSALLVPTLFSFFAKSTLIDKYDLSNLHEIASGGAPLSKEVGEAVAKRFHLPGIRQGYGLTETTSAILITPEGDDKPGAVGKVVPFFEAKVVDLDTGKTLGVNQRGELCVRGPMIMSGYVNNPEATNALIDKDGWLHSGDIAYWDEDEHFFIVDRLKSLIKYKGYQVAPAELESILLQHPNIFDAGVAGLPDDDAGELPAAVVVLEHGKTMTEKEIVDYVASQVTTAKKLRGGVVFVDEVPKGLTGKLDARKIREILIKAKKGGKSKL
Sequence of ATP-dependent 6-phosphofructokinase (Trypanosoma brucei brucei) (O15648 whole entry, looked up): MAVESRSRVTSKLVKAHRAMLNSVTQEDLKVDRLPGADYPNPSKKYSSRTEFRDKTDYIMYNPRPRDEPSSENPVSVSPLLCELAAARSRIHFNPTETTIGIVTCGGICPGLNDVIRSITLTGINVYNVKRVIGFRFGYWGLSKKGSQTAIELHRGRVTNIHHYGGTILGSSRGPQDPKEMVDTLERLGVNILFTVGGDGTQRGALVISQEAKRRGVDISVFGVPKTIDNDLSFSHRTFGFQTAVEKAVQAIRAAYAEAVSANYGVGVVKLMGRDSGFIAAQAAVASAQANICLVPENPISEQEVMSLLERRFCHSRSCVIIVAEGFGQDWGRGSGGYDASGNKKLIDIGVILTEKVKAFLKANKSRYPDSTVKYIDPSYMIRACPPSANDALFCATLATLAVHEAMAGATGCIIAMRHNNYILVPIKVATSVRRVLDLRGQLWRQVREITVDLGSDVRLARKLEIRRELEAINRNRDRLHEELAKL
Sequence of Ubiquitin carboxyl-terminal hydrolase 1 (Homo sapiens) (O94782 whole entry, looked up): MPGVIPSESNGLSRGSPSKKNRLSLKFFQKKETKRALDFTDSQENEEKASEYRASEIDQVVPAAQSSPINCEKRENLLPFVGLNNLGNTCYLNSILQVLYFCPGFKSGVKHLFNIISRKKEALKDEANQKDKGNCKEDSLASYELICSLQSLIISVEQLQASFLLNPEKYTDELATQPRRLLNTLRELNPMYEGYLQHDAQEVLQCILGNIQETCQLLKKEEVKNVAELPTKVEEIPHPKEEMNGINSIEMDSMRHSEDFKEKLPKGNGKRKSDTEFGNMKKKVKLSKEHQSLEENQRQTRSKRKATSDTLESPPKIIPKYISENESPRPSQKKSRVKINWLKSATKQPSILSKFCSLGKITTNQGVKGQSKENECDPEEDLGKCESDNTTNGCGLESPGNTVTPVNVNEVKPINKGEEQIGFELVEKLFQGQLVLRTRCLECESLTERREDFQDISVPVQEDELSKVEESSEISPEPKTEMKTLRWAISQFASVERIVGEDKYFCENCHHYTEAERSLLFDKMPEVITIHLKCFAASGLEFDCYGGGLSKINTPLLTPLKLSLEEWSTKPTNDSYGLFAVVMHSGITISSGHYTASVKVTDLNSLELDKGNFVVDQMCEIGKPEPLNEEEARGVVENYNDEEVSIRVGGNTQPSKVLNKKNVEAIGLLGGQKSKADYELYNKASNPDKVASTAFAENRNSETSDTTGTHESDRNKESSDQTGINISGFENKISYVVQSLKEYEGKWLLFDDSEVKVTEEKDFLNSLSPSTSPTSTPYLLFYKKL

On to `CC(=O)OC1CCC2C3CCc4cc(O)ccc4C3CCC12C` (configuration not stated), for which, in assay [1], the activity change, negative = inhibition was -1.06% (inactive). Further, the max response in assay [1] (setting [6]) was determined as 7.54%; in [1] (setting [7]), 8.25%. Further, the compound was called inactive in assay [2]. Also, the Potency entry (in [3]; with 3D7; in the assay with C2A; with CP201; in the assay on CP211; in the assay with CP237) was “inactive” in each case. The Potency entry in the assay with CP252, in the assay on CP262, in the assay with CP268, with CP305, in the assay with CP315 and in the assay with CP329 was “inactive” in each case. Moreover, the Potency entry in the assay on HB3, in the assay with JCK, with PAD and in the assay with PC49 was “inactive” throughout. Further, the activity, negative = inhibition in [4] (parasite line A) was 6.77% (inactive); in [4] (parasite line B), 4.39% (inactive).

`Nc1nc2ncc(CNc3ccc(C(=O)NC(CCC(=O)O)C(=O)O)cc3)nc2c(=O)[nH]1` (configuration not stated): in assay [1], the activity change, negative = inhibition is 5.18% (inactive). Further, the figures for the max response in assay [1] (setting [6]) and in [1] (setting [7]) were 16.9% and 24.2%, respectively. Moreover, the compound was called inactive in assay [2]. Also, the Potency entry (in assay [5]; in [3]; in the assay on 3D7; in the assay on C2A; in the assay with CP201; in the assay with CP211) was “inactive” in each case. Moreover, the Potency entry in the assay on CP237, in the assay on CP252, with CP262, with CP268, in the assay with CP305 and in the assay with CP315 was “inactive” each time. Moreover, the Potency result in the assay with CP329, in the assay on HB3, in the assay with JCK, in the assay on PAD and in the assay on PC49 was “inactive” throughout. In addition, the activity, negative = inhibition is 10.3% (inactive) in assay [4] (parasite line A) and 16.6% (inactive) in assay [4] (parasite line B).

As for `COc1ccc2cc(C(C)CO)ccc2c1` (configuration not stated), the activity change, negative = inhibition in assay [1] was 8.58% (inactive). The max response was determined as 13.8% in [1] (setting [6]) and 24.6% in assay [1] (setting [7]). Also, the compound was classed as inactive in assay [2]. The Potency entry (in assay [5]; in assay [3]; with 3D7; with C2A; in the assay on CP201; in the assay with CP211) was “inactive” each time. For the same compound, the Potency entry with CP237, in the assay on CP252, with CP262, with CP268, with CP305 and with CP315 was “inactive” in each case. Moreover, the Potency result in the assay on CP329, in the assay on HB3, with JCK, in the assay on PAD and with PC49 was “inactive” in each case. The activity, negative = inhibition is 12.4% (inactive) in [4] (parasite line A) and 6.41% (inactive) in assay [4] (parasite line B).

With `C/C1=C2N=C(/C=C3N=C(/C(C)=C4\[N-]C(C)(C5N=C1C(C)(CCC(=O)NCC(C)OP(=O)([O-])O[C@H]1C(O)C(n6cnc7cc(C)c(C)cc76)O[C@@H]1CO)C5CC(N)=O)C(C)(CC(N)=O)C4CCC(N)=O)C(C)(CC(N)=O)C\3CCC(N)=O)C(C)(C)C/2CCC(N)=O.[CH2-]C1OC(n2cnc3c(N)ncnc32)C(O)C1O.[Co]` (some centres not stated), the activity change, negative = inhibition in assay [1] was 3.3% (inactive). In addition, the max response was 22.1% in assay [1] (setting [6]) and 29.7% in [1] (setting [7]). For the same compound, in [2], the result was inactive. Also, the Potency result (in assay [3]; with 3D7; with C2A; in the assay on CP201; in the assay with CP237; in the assay with CP252) was “inactive” each time. Moreover, the Potency result in the assay on CP262, in the assay on CP268, in the assay on CP305, in the assay on CP315, in the assay with CP329 and with HB3 was “inactive” in each case. In addition, the Potency result in the assay with JCK, with PAD and in the assay with PC49 was “inactive” each time. The figures for the activity, negative = inhibition in assay [4] (parasite line A) and in assay [4] (parasite line B) were 4.62% (inactive) and 4.58% (inactive), respectively.

Take `C[C@]1(c2ccccc2)OC(C(=O)O)=CC1=O`: the activity change, negative = inhibition in assay [1] was -2% (inactive). The max response in assay [1] (setting [6]) is -4.61%; in assay [1] (setting [7]) it was -6.08%. Besides, the compound was called inactive in [2]. The Potency entry (in assay [5]; in assay [3]; in the assay on 3D7; in the assay on C2A; with CP201; in the assay on CP211) was “inactive” in each case. The Potency entry with CP237, in the assay on CP252, in the assay on CP262, with CP268, with CP305 and in the assay on CP315 was “inactive” each time. Further, the Potency result with CP329, in the assay with HB3, in the assay with JCK, in the assay on PAD and in the assay on PC49 was “inactive” throughout. Besides, the activity, negative = inhibition in [4] (parasite line A) is 4.24% (inactive); in assay [4] (parasite line B), 8.18% (inactive).
